Measurements as given in PubChem BioAssay (NCI).
This is part of a sample that, as a whole, favours compounds with a hit. Of some 83,000 tested, about 20% had one in any assay.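 Cells were grown in 96-well plates and exposed to the test compound at a single concentration for 48 hours; results are reported as percent growth, with values below 10 considered active.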 Values without a mark were called inactive. Activity calls are given as the source filed them.

Assays:
Test in all cases: NCI-60 one-dose screen, 48 h (100 = growth as untreated, 0 = no growth, -100 = all killed)
Conditions in all cases: 10 µM unless noted
SR leukemia = test system: SR leukemia
RPMI-8226 leukemia = test system: RPMI-8226 leukemia
OVCAR-8 ovarian = test system: OVCAR-8 ovarian
OVCAR-5 ovarian = test system: OVCAR-5 ovarian
OVCAR-4 ovarian = test system: OVCAR-4 ovarian
SK-OV-3 ovarian = test system: SK-OV-3 ovarian
IGROV1 ovarian = test system: IGROV1 ovarian
OVCAR-3 ovarian = test system: OVCAR-3 ovarian
HS 578T breast = test system: HS 578T breast
NCI/ADR-RES ovarian = test system: NCI/ADR-RES ovarian
T-47D breast = test system: T-47D breast
BT-549 breast = test system: BT-549 breast
MDA-MB-435 melanoma = test system: MDA-MB-435 melanoma
SW-620 colon = test system: SW-620 colon
MCF7 breast = test system: MCF7 breast
HCT-116 colon = test system: HCT-116 colon
HCC-2998 colon = test system: HCC-2998 colon
KM12 colon = test system: KM12 colon

Compound | growth (SR leukemia) | growth (RPMI-8226 leukemia) | growth (OVCAR-8 ovarian) | growth (OVCAR-5 ovarian) | growth (OVCAR-4 ovarian) | growth (SK-OV-3 ovarian) | growth (IGROV1 ovarian) | growth (OVCAR-3 ovarian) | growth (HS 578T breast) | growth (NCI/ADR-RES ovarian) | growth (T-47D breast) | growth (BT-549 breast) | growth (MDA-MB-435 melanoma) | growth (SW-620 colon) | growth (MCF7 breast) | growth (HCT-116 colon) | growth (HCC-2998 colon) | growth (KM12 colon)
c1ccc(-c2cn(-c3ccccc3)c(-c3ccccc3)n2)cc1 | -29.7% (active) | -58.9% (active) | 21.1% | 83.4% | 88.7% | 97.1% | 4.72% (active) | 13.4% | 87.1% | 92.4% | 67.5% | 72.5% | 72.6% | 23.2% | -31.1% (active) | -91.4% (active) | 92.3% | 11.8%
COc1cccc(CC(C)=C(c2ccc(OCCN3CCCCC3)cc2)c2ccc(OCCN3CCCCC3)cc2)c1 | -41.2% (active) | -45.8% (active) | -50.3% (active) | 24% | -49% (active) | 76.9% | -10.5% (active) | -40.7% (active) | -50% (active) | -13.3% (active) | -42.4% (active) | 44.6% | -96.6% (active) | -71.2% (active) | -81.4% (active) | -64.7% (active) | -68.8% (active) | -30.9% (active)
O=C(CCl)N(C1CCCCC1)C1CCCCC1 | 100% | 112% | 104% | 111% | 89.7% | 117% | 96.7% | 114% | 105% | 105% | 101% | 97.4% | 106% | 113% | 96.7% | 101% | 107% | 112%
Cc1nn(-c2ccc(Cl)cc2)c2ncnc(N/N=C/c3cccc([N+](=O)[O-])c3)c12 | 51.3% | 66.3% | 99.7% | 106% | 94.5% | 104% | 94.7% | 8.17% (active) | 99.3% | 105% | 101% | 106% | 97.1% | 88.9% | 103% | 104% | 94.8% | 66.5%
COc1cc2c(cc1OCCCN1CCN(CCCn3c4ccccc4c4ccccc43)CC1)N=C[C@@H]1CCCN1C2=O | -34.7% (active) | -57.4% (active) | -6.46% (active) | 3.88% (active) | -39.5% (active) | -80.5% (active) | -64.6% (active) | -91.1% (active) | -54.5% (active) | 1.66% (active) | -31.1% (active) | -84.1% (active) | -80.5% (active) | -83.2% (active) | -72% (active) | -27.8% (active) | -86.3% (active) | -64.7% (active)
CC(C)(C)OC(=O)NC(CSCc1ccccc1)C(=O)ON1C(=O)CCC1=O (stereo unspecified) | 78.4% | 97.5% | 104% | 106% | 121% | 104% | 114% | 107% | 115% | 103% | 93.9% | 117% | 109% | 105% | 98.4% | 92.5% | 101% | 109%
O=C1/C(=C/c2ccccc2)CN(C(=O)CCN2CCC(=NO)CC2)C/C1=C\c1ccccc1 | 7.97% (active) | -28.6% (active) | 13.6% | 5.29% (active) | 15.3% | 77.5% | -5.65% (active) | -27% (active) | 17% | 14.6% | -2.11% (active) | 2.46% (active) | -58.1% (active) | -52% (active) | -21.5% (active) | -68.7% (active) | -65.5% (active) | -63.1% (active)
COc1ccc(Nc2ncccc2C(=O)NCc2cn(Cc3cccc(Oc4ccccc4)c3)nn2)cc1 | 30.8% | 55.4% | 65.6% | 75.2% | 71.1% | 36.8% | 53.5% | -4.73% (active) | 48.7% | 16.3% | 50.5% | 53.1% | -16.3% (active) | 24.6% | 20% | 23.3% | 41.7% | 20.2%
CN1CCN(Cc2ccc(NC(=O)c3cncc(C#Cc4cnc(N)c5cnccc45)c3)cc2C(F)(F)F)CC1 | 11% | -16.7% (active) | 23.8% | 2.45% (active) | 11.9% | -26.8% (active) | -8.29% (active) | 35.7% | -18% (active) | 65.9% | 22.8% | 27.4% | -9.64% (active) | -10.9% (active) | 25.3% | 0.743% (active) | 19.9% | 3.81% (active)
O=C(NNC(=S)Nc1ccccc1)c1cc2ccc1CCc1ccc(cc1)CC2 | 78.4% | 46.4% | 68.2% | 92.2% | 47.8% | 113% | 64.1% | 55.5% | 97.2% | 67.2% | 53.6% | 80.4% | 70.3% | 63.6% | 61.7% | 44.5% | 70.2% | 77.1%
Clc1cc2c(nn1)Nc1ccccc1S2 | 77.2% | 78.1% | 96.2% | 100% | 95.3% | 99% | 27.5% | 117% | 102% | 97.5% | 85% | 103% | 98.1% | 103% | 85.3% | 96.5% | 114% | 102%
O=C1c2ccccc2-c2ccccc2C1(Cl)Cl | 16.7% | -10.8% (active) | -90.4% (active) | -73.7% (active) | -98.6% (active) | 94.5% | -98.5% (active) | -87.2% (active) | -7.35% (active) | -44.2% (active) | -42.7% (active) | -84% (active) | -90.1% (active) | -65.8% (active) | -88.7% (active) | -70.6% (active) | 89.6% | -90.6% (active)
COC(=O)c1cccc2c1N(C)c1c(cccc1C(=O)OC)CC2 | 114% | 90.5% | 113% | 98.7% | 112% | 110% | 108% | 102% | 89.7% | 95.6% | 95.6% | 112% | 101% | 105% | 108% | 104% | 97.4% | 101%
CN1C(=O)N(C)C2C1NN=c1s/c(=C\c3cccnc3)c(=O)n12 (stereo unspecified) | 27.3% | 95.4% | 93.2% | 93% | 93.6% | 85% | 80.8% | 65.6% | 84.8% | 78.5% | 91.2% | 79.9% | 8.5% (active) | 59.1% | 51.6% | 75.9% | 92.2% | 53.8%
CCOC(=O)c1c(/N=C2\SC(=O)/C(=C\C(=O)OC)N2NC)sc2c1CCN(C(=O)OCC)C2 | 103% | 95.3% | 103% | 102% | 99.1% | 109% | 102% | 106% | 103% | 103% | 93.4% | 91.7% | 101% | 105% | 98.7% | 95% | 92.5% | 99.1%
COC(OC)c1ccccc1 | 93.9% | 121% | 98.9% | 107% | 110% | 99.2% | 101% | 106% | 99.2% | 99.4% | 99.4% | 92.4% | 102% | 114% | 99% | 98.5% | 93.6% | 112%
Fc1ccc(Nc2ncnc3ccc(-c4cnc5[nH]ccc5c4)cc23)cc1Cl | -26.1% (active) | -17.9% (active) | -28% (active) | 8.66% (active) | -61% (active) | 15.3% | -37.8% (active) | -73.7% (active) | -12.6% (active) | 14% | -35.3% (active) | 20.3% | 51.8% | 4.35% (active) | 9.34% (active) | -36.3% (active) | 34% | 23.3%
